Source: PubChem BioAssay (several laboratories)
MITF TRPM1 HTS: increases MITF-driven TRPM1 promoter luciferase signal; SK-MEL-5 TRPM1-promoter luciferase, 24 h; % of positive control, neutral wells = 0; activation, % at 12.5 µM; hit rate 0.75% among 300,000;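 active = mean activation of at least 80% with every replicate also reaching 80%; inconclusive = mean reaches 80% but some replicate falls short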;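 note: 0% = neutral control wells and 100% = parthenolide positive control wells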
Wnt bcat act: Wnt/beta-catenin pathway activation; Wnt/beta-catenin reporter cell assay, activator, plate reader; activation, % at 9.35 µM; hit rate 1.2% among 300,000; AID 743398; in the data active = activation above about 30%, passing the limit was not always enough; inconclusive = no clear call, values can overlap the other calls;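 note: 0% = neutral control wells and 100% = positive control wells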
GAA850 FXN act: activators of GAA850 frataxin (FXN) promoter. hit rate 0.56% among 360,000. activation, % at 6 µM. AID 540364. HEK293 lucGAA850 FXN promoter luciferase reporter, 24 h; percent of 10 µM SAHA response;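 active = activation above the average of all compounds screened plus 3 SD, cutoff fixed separately per campaign, cut at about 7.5% in these data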;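 note: 0% = DMSO wells and 100% = 10 µM SAHA wells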
esBAF inh: inhibitors of esBAF chromatin remodeling in mouse ES cells. hit rate 2% among 350,000. reporter increase, % at 12.5 µM. AID 602393. Bmi1-luciferase knock-in reporter, 24 h; 100% = twice the neutral-well signal; in the data active = activation above about 40%; inconclusive = no clear call, values can overlap the other calls;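 note: 0% = median of the plate's neutral control wells and 100% = double that signal; a rise in the Bmi1 reporter signal indicates esBAF inhibition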
* = called active by the depositor; ? = inconclusive; / = not tested or not shown. Shown are actives, neighbours in structure and some others; about 2.8% of the full set was active somewhere.

SMILES	MITF TRPM1 HTS	Wnt bcat act	GAA850 FXN act	esBAF inh
Cc1ccc(-c2nc3ccccc3[nH]2)cc1NC(=S)NC(=O)c1ccccc1Br	14	0	-1	58*
COc1ccc(-c2cn[nH]c2C)cc1	/	2	2	/
O=C(OC1CCCCC1)c1ccc(NC(=O)c2ccco2)cc1	55	-3	2	60*
COc1cnc(-c2ccccn2)nc1Sc1ccc(C)cc1	-5	-2	-2	/
O=C(CN1C(=O)S/C(=C\C=C\c2ccccc2)C1=O)Nc1cccc(O)c1	52	24	4	65*
COc1ccc(-n2nc(C(=O)NCC(=O)N3CCC(C)CC3)c3ccccc3c2=O)cc1Cl	79	8	2	47*
CCc1nc2cc3sc(CC)nc3cc2s1	64	16	7	76*
CCOc1ccc(C(=O)N(CC)CC(=O)Nc2ccc3c(c2)OCCO3)cc1OCC	3	-2	0	-6
Oc1oc(-c2ccc(Br)cc2)nc1/C=N/c1ccccn1	49	37*	3	/
Cn1c(-c2ccc(F)cc2)cnc1SCC(=O)N1CCCc2ccccc21	18	5	-2	-2
C[C@H](CO)N1C[C@H](C)[C@H](CN(C)Cc2ccncc2)Oc2ccc(NS(=O)(=O)c3ccc(F)cc3)cc2C1=O	/	/	/	-1
Cc1ccc(-c2nc3ccccc3[nH]2)cc1NC(=O)c1ccc2c(c1)OCO2	28	/	1	45*
Cc1noc(C)c1NC(=O)N(C)C[C@@H]1Oc2cc(C#CCN(C)C)ccc2S(=O)(=O)N([C@H](C)CO)C[C@@H]1C	/	/	/	0
[O-][N+](=Cc1ccccc1)c1ccc(Cl)cc1	71	38*	1	/
CCCc1ccc(OCc2nc(-c3ccc(NC(=O)c4ccco4)cc3)no2)cc1	69	/	3	62*
O=C(NC(=S)NC1CCCCC1)c1ccc(F)cc1	59	21	7	60*
COc1ccc(C2CC(c3cccc(C)c3)n3ncnc3N2)cc1 (centres undefined)	-3	0	1	-3
COc1cc(OC)cc(C(=O)Nc2cccc(-c3ccc(N4CCOCC4)nn3)c2)c1	101*	20	4	33
OCc1c(OCc2cccc(F)c2)ccc2ccccc12	32	7	4	63*
CC(C)(C)C(=O)O/N=C(\N)COc1cccc(Cl)c1	55	11	0	81*
CC1CCC(NC(=O)c2ccc3c(c2)OCO3)CC1 (centres undefined)	2	24	1	-35
CC(SC1=NCCS1)C(=O)Nc1nnc(-c2ccc(Cl)cc2)s1 (centres undefined)	46	6	1	43*
O=C(N/N=C/c1ccc(Br)s1)Nc1ccccc1	64	-2	4	51*
CC(C)(C)C1CCC(C(=O)Nc2nccs2)CC1 (centres undefined)	/	0	-1	53*
CC(=O)N1CCN(c2ccc(NC(=O)c3cccc(F)c3)cc2)CC1	/	19	3	54*
SMILES	MITF TRPM1 HTS	Wnt bcat act	GAA850 FXN act	esBAF inh
CC(C)(C)OC(=O)C[C@H]1C/C=C\C[C@@H](CC(=O)N[C@@H](CO)Cc2ccccc2)C(=O)N2CCC[C@H]2COC1=O	-1	0	1	-3
C[C@H](CO)N1C[C@H](C)[C@@H](CN(C)C(=O)C2CCCCC2)OCCCC[C@H](C)Oc2ccc(NC(=O)NC3CCCCC3)cc2C1=O	/	/	/	2
Cc1ccc(S(=O)(=O)Nc2cccc(-c3ccc(N4CCCCCC4)nn3)c2)cc1	?	20	4	67*
O=C(c1cccc(F)c1)N1C[C@@H]2[C@H](c3ccccc31)[C@H](CO)N2C(=O)c1ccc(F)cc1	/	/	/	-6
Cn1c(C(=O)NCC2CCCO2)cc2c(=O)n(C)c3ccccc3c21 (centres undefined)	-7	17	-1	-5
Cc1noc(C)c1S(=O)(=O)Nc1ccc2c(c1)C(=O)N([C@@H](C)CO)C[C@@H](C)[C@H](CN(C)C(=O)Nc1ccc3c(c1)OCO3)OCCCC[C@@H](C)O2	/	/	/	-3
CCC(C)c1ccc(OCC(=O)Nc2ccc3[nH]c(=O)[nH]c3c2)cc1 (centres undefined)	-1	-9	0	/
O=C1/C(=C\c2ccc(O)cc2)SC(=S)N1/N=C/c1ccc(O)cc1	12	51*	1	/
Cc1ccc(NC(=O)c2ccc3ccccc3n2)cc1S(=O)(=O)N(C)C	119*	43*	4	83*
Cc1nc(N=Nc2ccc(O)cc2)n[nH]1	38	44*	2	4
O=C(N=Nc1c(O)[nH]c2ccccc12)c1ccc2c(c1)OCO2	0	46*	4	/
COc1ccc(-c2nc(CCl)cs2)cc1OC	6	5	1	1
CCC(=O)NNC(=O)CCC(=O)Nc1ccc(C)cc1C	19	-7	2	8
CCCC(=O)n1nc(-c2ccc(Cl)cc2)nc1SC	40	/	7	33
Fc1ccc(N/N=C/C=C/c2ccccc2)c(F)c1	46	12	5	51*
Cc1c(C(=O)c2ccccc2)oc2ccc3ccccc3c12	/	50*	4	40
O/N=C/c1ccc2ccccc2n1	/	36*	0	/
O=C(N[C@H]1CC[C@@H](CCn2cc(C3(O)CCCC3)nn2)O[C@H]1CO)C1CCC1	/	/	/	-1
COc1cccc(C#Cc2cnc3c(c2)C(=O)N([C@@H](C)CO)C[C@H](C)[C@H](CN(C)C(=O)C2CCOCC2)O3)c1	/	/	/	-3
CCCC#Cc1ccc2c(c1)O[C@@H](CN(C)C(=O)Nc1ccccc1F)[C@@H](C)CN([C@@H](C)CO)S2(=O)=O	/	/	/	7
CSCCC(NC(=O)c1ccco1)C(=O)NC1CCC(C)CC1 (centres undefined)	112*	24	4	62*
CC(C)(O)[C@H]1Cc2cc3ccc(=O)oc3cc2O1	98*	11	5	0
C[C@@H]1CN([C@@H](C)CO)C(=O)Cc2cc(NC(=O)Nc3ccc(C(F)(F)F)cc3)ccc2O[C@H]1CN(C)CC1CCCCC1	/	/	/	-4
CCc1noc(C)c1C(=O)NNC(=O)COc1ccccc1C	-4	34*	0	-8
O=C(NNC(=S)Nc1ccccc1Cl)c1ccccc1Cl	78	26	4	53*
SMILES	MITF TRPM1 HTS	Wnt bcat act	GAA850 FXN act	esBAF inh
COc1ccc(NC(=O)N(C)C[C@@H]2Oc3ncc(C#Cc4ccc(F)cc4)cc3C(=O)N([C@H](C)CO)C[C@@H]2C)cc1	/	/	/	1
Cc1cc(C(=O)Nc2cccc3c2O[C@H](CN(C)Cc2ccccc2)[C@@H](C)CN([C@H](C)CO)C3=O)n(C)n1	/	/	/	4
O=C1C(Cl)=C(Nc2ccccc2O)C(=O)N1CCc1ccccc1	-2	-1	3	62*
Cc1ccnc(NC(=O)c2ccc([N+](=O)[O-])s2)c1	-27	42*	4	29
O=C(/C=C/c1cccc(F)c1)c1ccc(N2CCOCC2)cc1	36	-2	3	13
CCCNC(=O)N(C)C[C@@H]1Oc2ncc(-c3ccncc3)cc2C(=O)N([C@@H](C)CO)C[C@H]1C	/	/	/	-3
COc1ccccc1OCC(=O)Nc1ccccc1C(=O)N1CCCCC1	3	0	2	/
